Experimental findings from the supplement of paper PMC6555819 are described below.

The subject of this assay is VDR:RXRa (NR concentration 270 nM, RXRa partner concentration 90 nM). As to the kind of experiment: PBM binding z-score (relative to random genomic background probes); higher = stronger binding; sequences stand for … in GC…GCGATTGACAGCGTAGAATGAAGG
The method, then:
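Protein-binding microarray (Agilent 4x180K custom design, double-stranded 60-nt probes: 5' GC cap, 34-nt variable region, 24-nt constant primer region; full probe sequence given). Purified or IVT nuclear receptor:RXRα heterodimers (3:1 NR:RXRα, mostly 270:90 nM) or homodimers were incubated for 1 h in PBS with 2% milk and no ligand, then detected with Alexa488 antibodies. Fluorescence from o1-orientation probes (~5 replicates averaged) was converted to z-scores against 500 random hg19 background probes. Variable regions are seed direct-repeat (DR0–DR5) sites, all their single-nucleotide variants and half-site ablations.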
On to CTGTGTAGGTTAAGGGGGTCATTCAGTTTGAAAG, for which the PBM binding z-score was 7.46. CTATGTAGGTTAAGGGGGTCATACAGTTTGAAAG yielded a PBM binding z-score of 7.05. The figure for ATATGTATGTTAGGGTCATTCAGAAAGTAGGGAA is 4.38.

As to CCGAGTAGGTTACGAGGGGGCAGTCAGTGCGAAT, the PBM binding z-score was determined as 3.95.

ATATGTAGGTTAGGGTCTTTCAGAAAGTAGGGAA: the PBM binding z-score was determined as 0.666. With CTATGTAGGTTAAGGGGGTCATTAAGTTTGAAAG the figure was 7.64; with GTACCAAGGTGAATAGGTCGTTGATGAGTAGGCG, 0.95. With TAGCCTAGGACATGCGGGCCAGTATAGTGTCGGC the figure was -0.777; with TGAATGACGTTAAAGATCAGGGAACGTGGCGTCG, -0.237; with TCAAGTAGGTTACGGGGGCATTCAGGGATGAAGA, 4.11. With TCGAGTAGATTACGGGGGCATTCAGGGATGAAGA the figure was 2.83. Sequence GATACGGGGTCAGCTAGAGGCCAGAGTATGGAAA had a PBM binding z-score of 5.72. With CGCCCAAGGTCAGCAGGTCAGTGAAAGCGACGTG the figure was 3.83. The figure for CGAACTAGGTCAAAGGACAATGAAAGGCGACGTA is 1.73. With TCGAGTAGGTTAAGGGGGCATTCAGGGATGAAGA the figure was 3.35; with ATATGTAGGTAACATCCGGGTCATTCAGGCTATG, 3.75. The sequence CCTCCAAGGTCATAGGAGGTCAGTGAAGACAGAT registered a PBM binding z-score of 6.6. The figure for CTCCAAAGGTCGGTTGAGGTGAGTATACGGATAA is 2.42. With ATATGAAGGTTAGGGTCATTCAGAAAGTAGGGAA the figure was 4.6; with AAAATGAGGTTAAGATCAGGGAAACAGAATACAT, 1.35; with CTATGTAGGTTAAGGGGGTCATTCATTTTGAAAG, 7.08. TCTAGCTGGTCAAAGGTCACACACTCGAAATGCG showed a PBM binding z-score of 5.36.

As to GATACACGGTCAAGGCCAGAGTACGCGTATTGAT, the PBM binding z-score is -0.0304. With ATATGTAGGTTCGGGTCATTCAGAAAGTAGGGAA, the PBM binding z-score was 3.72. The figure for CTATGTAGGCTAAGGGGGTCATTCAGTTTGAAAG is 6.41; for AGTCGGAGGACAAAGGTCAGAGCTACGCCAGTGA it is 3.28.

The sequence CCATGTAGGTTAAGGGGGTCATTCAGTTTGAAAG had a PBM binding z-score of 7.41.

CCGAGTAGGTTACGAGGCGGCATTCAGTGCGAAT gave a PBM binding z-score of -0.141. With CCTTACGGGTCCCTGACAGGTTATAGCATTTGGA the figure was -0.165; with ATATGTAGGTTAGCGTCATTCAGAAAGTAGGGAA, 0.0435.

For CCTTACGGGTCAGGGTTATAGCACGGGTGGTACG, the PBM binding z-score was determined as 2.26. With CGAACTAGGTCACCAGGACATTGAAGAGGTTGGA the figure was 2.31. In turn, CGTTCAAGGTCATAGGAGGTCAGTGAAGACAGAT had a PBM binding z-score of 6.67.

CTTACTGGGCCAAAGGTCATTGATTCCAATGCTC: the PBM binding z-score was determined as 4.77. With TCGAGTAGGTTACGGGGGCATTCAGGGATGAAGA the figure was 4; with CCTACTGGGCCAAGCTCATTGATCAGTCAAAGCA, -0.667; with TCGAGTAAGTTACGGGGGCATTCAGGGATGAAGA, 3.01.

With ATATGTCGGTTAGGGTCATTCAGAAAGTAGGGAA, the PBM binding z-score came out at 4.56. With CGAACTAGGTCAAAGTACAGTGAAAGGCGACGTA the figure was 1.84; with CCTAGCAGGCCAGGGTCACCCAAGCATTTCGCTT, 2.96.
